TCR activator – Activators of T cell receptors: qHTS campaign; primary human leukocytes, anti-CD3, IL-2 HTRF, 48 h; Potency, µM (top dose mostly 9.22 µM), usual class: activators; 330,000 tested, under 10 active; AID 504894, 2011
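TCR engagement came from a-CD3 beads alone, with compounds added to primary human leukocytes for 48 hr. Secreted IL-2 bridged europium cryptate- and d2-labelled anti-IL-2 antibodies, giving FRET emission at 665nm after 320nm excitation.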
S-ASM inh – Inhibitors of Secretory Acid Sphingomyelinase (S-ASM): qHTS | Sphingomyelin phosphodiesterase (Homo sapiens), P17405 | placental ASM, HMU-PC fluorogenic substrate, 60 min | Potency, µM (top dose mostly 57.5 µM), hits mostly inhibitors | 340,000 tested, 0.006% active
Target sequence (P17405 47-631 limits assumed): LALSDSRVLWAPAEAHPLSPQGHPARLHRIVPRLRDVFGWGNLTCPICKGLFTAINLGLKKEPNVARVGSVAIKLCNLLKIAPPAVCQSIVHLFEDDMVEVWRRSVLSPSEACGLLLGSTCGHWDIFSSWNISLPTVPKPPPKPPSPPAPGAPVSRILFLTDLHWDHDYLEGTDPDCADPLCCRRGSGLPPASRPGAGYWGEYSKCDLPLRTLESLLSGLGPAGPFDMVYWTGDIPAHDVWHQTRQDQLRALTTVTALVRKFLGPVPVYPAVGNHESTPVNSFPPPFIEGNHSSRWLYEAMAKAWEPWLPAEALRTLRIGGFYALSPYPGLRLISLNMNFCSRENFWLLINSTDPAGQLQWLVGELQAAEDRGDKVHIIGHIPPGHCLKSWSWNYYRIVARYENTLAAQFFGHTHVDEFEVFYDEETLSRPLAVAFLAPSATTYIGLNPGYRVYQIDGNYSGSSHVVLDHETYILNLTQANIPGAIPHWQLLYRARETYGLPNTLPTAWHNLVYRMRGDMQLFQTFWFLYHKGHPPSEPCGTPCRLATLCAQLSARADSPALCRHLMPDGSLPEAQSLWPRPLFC
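HMU-PC0 cleavage (9 uM final) by human placental ASM, 60 min at 37 °C following 10 min compound exposure at RT; stopped at pH 10, fluorescence Ex 386/Em 447 nm.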
BCR signal inh – qHTS Assay to Find Inhibitors of Chronic Active B-Cell Receptor Signaling; ABC-DLBCL IkBa-CBG/CBR reporter, luminescence ratio, 4 h; Potency, µM (highest dose often 46.1 µM), actives largely listed as inhibitors; 340,000 tested, 0.05% active; AID 493014, 2011; active means well fitted inhibition curve with a large enough effect in the signal ratio, with a control signal flat, not every such curve was filed as active; inconclusive means small, poorly fitted or top-dose-only effect, or effect the other way, or a change in a side signal; the % refers to the signal ratio
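Concentration-response series (up to 46 uM) were applied to TMD8 dual-reporter cells for 4 h at 37C with doxycycline. Green/red ratio, after filter-overlap correction, defined %Activity; red signal alone was normalised to basal cells and zero luminescence.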
Tb PFK inh-1 – qHTS Assay to Find Inhibitors of T. brucei phosphofructokinase | 330,000 tested, 0.17% active | Potency, µM (top dose mostly 57.5 µM), hits mostly inhibitors | ATP-dependent 6-phosphofructokinase (Trypanosoma brucei brucei), O15648 | T. brucei PFK, ADP-Glo luminescence | AID 485367, 2010; further: nearly all actives have a fitted effect of over 60% in size
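PFK 1.25 nM, F6P 0.5 mM, ATP 0.1 mM, 0.1 M TEA pH 8.0, 5 mM MgCl2, 0.01% Tween20, 0.1% BSA; 45 min RT. ADP-Glo readout. qHTS titration up to 57 uM; curves fitted, compounds curve-classed.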
CCT modulator – High-Throughput Screening for Modulators of Cytosolic Chaperonin Activity; purified chaperonin ATPase assay, HTRF ADP detection, 30 min; AID 651819, 2012; 360,000 tested, 0.3% active; activity change, % (no concentration beside the values), hits read low; in the data active means activity change below about -30%
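TRiC at 40 or 20 nM final (batch-dependent) in 30 mM Tris pH 7.4, 100 mM KCl, 5 mM MgCl2, 1 mM DTT, with compound at single 76 uM and 10 uM ATP, 30 min at 37 deg C. ADP detected by HTRF Transcreener, 665/615 ratio.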
TbPFK ATP – Tb PFK orthogonal confirmatory assay using ATP depletion (Kinase-Glo Plus) as an alternative measure of Tb PFK activity: Hit Validation; AID 504636, 2011; Potency, µM (titrated, usually from 57.5 µM); Tb PFK enzyme, ATP depletion, Kinase-Glo Plus luminescence; 1,100 tested, 47% active; shares compounds with Tb PFK inh-1; calls by dose curve; further: nearly all actives have a fitted effect of over 60% in size
Tb PFK inh-2 – Inhibitors of T. brucei phosphofructokinase: Hit Validation; AID 504637, 2011; purified T. brucei PFK, ADP-Glo luminescence, 45 min; Potency, µM (titrated, usually from 57.5 µM), actives largely listed as inhibitors; 1,100 tested, 41% active; shares compounds with Tb PFK inh-1; further: nearly all actives have a fitted effect of over 60% in size
Of the large screens only hits and unclear results are named; the others gave an inactive call (follow-up assays come after a bar, where shown). Most compounds without a hit are left out; they make up all but 0.49% or so of the library. Unless noted, the call rests on the fitted dose curve; in most records, active means well fitted curve in the direction sought with a large enough effect; inconclusive means small, poorly fitted or top-dose-only effect, or another doubt; inactive means no such curve, though single readings can be large; an effect the other way counts as inactive or inconclusive.

COc1cc(/C=C/c2sc3ccccc3[n+]2CCCS(=O)(=O)[O-])ccc1O	BCR signal inh inconclusive, Tb PFK inh-1 12µM | TbPFK ATP inactive | Tb PFK inh-2 inconclusive
C=CCN1Cc2ccccc2-n2nncc2C1	none (no result: TCR activator, S-ASM inh, BCR signal inh, Tb PFK inh-1)
COc1ccc(C(=O)C2CCCN(CC3CCCCC3)C2)cc1OC (stereo not drawn)	none (no result: TCR activator, S-ASM inh, BCR signal inh, Tb PFK inh-1)
O=C(COc1ccc2ccccc2c1)NNC(=O)c1cccs1	Tb PFK inh-1 inconclusive | TbPFK ATP inactive | Tb PFK inh-2 inconclusive
COCCNC(=O)/C(C#N)=C/c1ccc(O)cc1	Tb PFK inh-1 inconclusive | TbPFK ATP inactive | Tb PFK inh-2 inconclusive
O=C1C=C2c3ccccc3CC(C(=O)O)C2CC1 (stereo not drawn)	none (no result: TCR activator, S-ASM inh, BCR signal inh, Tb PFK inh-1)
Cc1nc2ccc(Cl)cc2c(-c2ccccc2)c1C(=O)O	none
C[C@]12CCC3C(CC[C@H]4C[C@H](O)CC[C@]34C)C1C[C@@H](O)[C@H]2O (stereo partly drawn)	none (no result: BCR signal inh, Tb PFK inh-1)
CCCCCCCCCCOC(=O)Cn1c(COc2ccc(OC)cc2)[n+](C)c2ccccc21	S-ASM inh inconclusive, BCR signal inh inconclusive
NCCNc1ccc([N+](=O)[O-])cc1	Tb PFK inh-1 inconclusive | TbPFK ATP inconclusive | Tb PFK inh-2 inconclusive
CCCCCN1C(=O)c2cc(OC)ccc2[C@@]2(C(=O)OCC)Cc3cc(Cl)ccc3[C@@H]12	none (no result: TCR activator, S-ASM inh, BCR signal inh, Tb PFK inh-1)
S=C1CCSc2ccc(Cl)cc2N1	Tb PFK inh-1 inconclusive | TbPFK ATP inconclusive | Tb PFK inh-2 inconclusive
Cc1ccc(-c2nnn3c2nc(NCCc2ccc(S(N)(=O)=O)cc2)c2ccccc23)cc1	BCR signal inh inconclusive, Tb PFK inh-1 inconclusive | TbPFK ATP inconclusive | Tb PFK inh-2 inconclusive
O=C1NC(=S)SC1=Cc1ccc(N(CCCl)CCCl)cc1	S-ASM inh inconclusive (no result: BCR signal inh, Tb PFK inh-1)
O=C(NCc1ccccc1)c1cccn(Cc2ccccc2)c1=O	BCR signal inh inconclusive
CC(C)CN1Cc2ccccc2-n2nncc2C1	none (no result: TCR activator, S-ASM inh, BCR signal inh, Tb PFK inh-1)
CCOC(=O)Cn1c(=N)n(CCOc2ccc(F)cc2)c2ccccc21	BCR signal inh inconclusive, Tb PFK inh-1 5.4µM | TbPFK ATP 3µM | Tb PFK inh-2 5.4µM
O=C(Nc1ccc(OC(F)(F)F)cc1)Oc1ccccc1N1CCCCC1	BCR signal inh inconclusive
O=C1NC(=O)C(Nc2ccccc2)C(=O)N1	none (no result: BCR signal inh, Tb PFK inh-1)
NS(=O)(=O)c1cccc(NC(=O)COc2ccc([N+](=O)[O-])cc2)c1	Tb PFK inh-1 7.6µM | TbPFK ATP 21µM | Tb PFK inh-2 13µM
CN(C(=O)CNC(=O)OCc1ccccc1)c1ccc(Br)cc1C(=O)c1ccccc1Cl	BCR signal inh inconclusive
COc1ccc(NC(=O)C(=O)NNC(=O)c2cccs2)cc1	BCR signal inh inconclusive, Tb PFK inh-1 inconclusive | TbPFK ATP inactive | Tb PFK inh-2 inconclusive
Nc1ccccc1SSc1ccccc1N	BCR signal inh inconclusive, Tb PFK inh-1 inconclusive | TbPFK ATP 8.5µM | Tb PFK inh-2 13µM
Oc1cc2c(cc1O)C1c3ccc(O)c(O)c3OCC1(O)C2 (stereo not drawn)	BCR signal inh inconclusive, Tb PFK inh-1 inconclusive | TbPFK ATP inconclusive | Tb PFK inh-2 0.85µM
CC(=O)Nc1cc([As](=O)(O)O)ccc1O	Tb PFK inh-1 inconclusive | TbPFK ATP inconclusive | Tb PFK inh-2 inconclusive
O=C(Nc1ccc(S(=O)(=O)N2CCOCC2)cc1)c1cc([N+](=O)[O-])ccc1Cl	BCR signal inh inconclusive
COc1ccc(OC(=O)N(C)C[C@H]2OCc3cnnn3CCCC(=O)N([C@H](C)CO)C[C@@H]2C)cc1	none (no result: TCR activator, S-ASM inh, BCR signal inh, Tb PFK inh-1)
O=C(Nc1ccc(Cl)c([N+](=O)[O-])c1)c1ccncc1	BCR signal inh inconclusive, Tb PFK inh-1 inconclusive | TbPFK ATP inconclusive | Tb PFK inh-2 inconclusive
O=C(O)c1ccccc1-c1ccc(/C=c2\sc3nc4cc(Br)cnc4n3c2=O)o1	Tb PFK inh-1 inconclusive | TbPFK ATP 6µM | Tb PFK inh-2 12µM
Cc1ccc(NC(=O)C(=O)NNC(=O)c2cccs2)cc1	BCR signal inh inconclusive, Tb PFK inh-1 inconclusive | TbPFK ATP inactive | Tb PFK inh-2 inconclusive
CC(C)(O)C1C2OC(=O)C1C1(O)CC3OC34C(=O)OC2C14C (stereo not drawn)	none (no result: BCR signal inh, Tb PFK inh-1)
C/C(=N\NC(=O)Cc1ccc(Cl)c(Cl)c1)c1cccnc1	Tb PFK inh-1 19µM | TbPFK ATP 12µM | Tb PFK inh-2 inconclusive
Cc1ccc(-n2c(/C=C/c3cccs3)nc3ccccc3c2=O)cc1C	none (no result: TCR activator, S-ASM inh, Tb PFK inh-1, CCT modulator)
Cc1ccccc1N	none
C#CCNc1ccc([N+](=O)[O-])cc1	Tb PFK inh-1 24µM | TbPFK ATP 21µM | Tb PFK inh-2 27µM
COc1cc(/C=C/c2nc3ccccc3c(=O)n2-c2ccccc2O)ccc1O	BCR signal inh inconclusive

Bioassay records from PubChem.
